Assay outcomes deposited in PubChem BioAssay by National Center for Advancing Translational Sciences (NCATS).
In the library only some 5.4% were active in any assay of this set; here they are far more common.
VP16 counter: counter-screen for ROR gamma inhibitors: Gal4-VP16 reporter; Drosophila S2 Gal4-VP16 UAS-luciferase, luminescence, 20 h; Potency, µM (series often up to 53.6 µM), actives largely listed as inhibitors; 310,000 tested, 3.5% active;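 also: Gal4-VP16 expression switched on by copper sulfate through the metallothionein promoter; nearly all actives have a fitted effect of over 50% in size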
CtBP-E1A inh: CtBP/E1A binding inhibition. AlphaScreen GST-E1A/His-CtBP binding, 1536-well; hits give low values. activity change, % (no concentration beside the values). 340,000 tested, 0.49% active; in the data active = activity change below about -65%; inconclusive = mostly about -30% to -63%
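Protein mix (5X: 125 nM each GST-E1A, His-CtBP) was incubated with pinned compound 2 h at 37 deg C in dark, in 50 mM Tris pH 8.0 buffer with 300 mM NaCl. Glutathione donor and nickel acceptor beads followed; AlphaScreen signal read after 1 h.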
RORgamma inh: ROR gamma (mouse) transcription inhibition; AID 2551; Potency, µM (titrated, usually from 53.6 µM), usual class: inhibitors; P51450; 310,000 tested, 5.4% active; Drosophila S2 Gal4-RORgamma UAS-luciferase reporter, 20 h; also: nearly all actives have a fitted effect of over 60% in size
Target sequence (P51450 whole entry, looked up, the tested form may be a part): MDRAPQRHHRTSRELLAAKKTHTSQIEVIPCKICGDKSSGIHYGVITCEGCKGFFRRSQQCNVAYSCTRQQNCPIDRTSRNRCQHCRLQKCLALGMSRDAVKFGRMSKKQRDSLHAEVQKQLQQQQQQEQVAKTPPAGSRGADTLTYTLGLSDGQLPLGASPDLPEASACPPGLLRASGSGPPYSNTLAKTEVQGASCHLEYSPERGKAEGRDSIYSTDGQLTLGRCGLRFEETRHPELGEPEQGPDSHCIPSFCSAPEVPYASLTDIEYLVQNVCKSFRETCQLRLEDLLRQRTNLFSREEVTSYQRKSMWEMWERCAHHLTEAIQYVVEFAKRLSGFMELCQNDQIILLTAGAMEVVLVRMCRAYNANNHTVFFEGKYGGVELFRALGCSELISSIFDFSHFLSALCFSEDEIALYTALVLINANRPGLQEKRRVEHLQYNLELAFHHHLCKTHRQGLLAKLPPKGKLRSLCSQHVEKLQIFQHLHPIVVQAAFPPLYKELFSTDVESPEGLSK
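Luciferase reporter read in Schneider cells carrying Gal4-RORγ (mouse) and UAS-Photinus luciferase; cells given compound 1 h before 700 uM copper sulfate induction, then incubated 20 h at ambient temperature.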
Six1-Eya2 inh: inhibitors of human Six1/Eya2 interaction; Q15475+O00167; AlphaScreen GST-Six1/His-Eya2 binding, biochemical; hits give low values; activity change, % (test concentration not listed); 360,000 tested, 0.56% active; AID 651725; in the data active = activity change below about -65%; inconclusive = mostly about -30% to -63%
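AlphaScreen luminescence read after one hour at 37 °C in darkness. Pin-transferred compounds met GST-Six1 and His-Eya2 protein (5X stock 250 nM/500 nM) plus glutathione donor and Ni-chelate acceptor beads (5X, 50 ug/mL).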
p53 reactivation: mutant p53 re-activation in reporter cells; H1299 p53-A138V BP100-luciferase reporter, luminescence, 24 h; Potency, µM (top dose mostly 92.2 µM), most hits filed as activators; 320,000 tested, 0.063% active; also: nearly all actives have a fitted effect of over 45% in size
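H1299 (p53-null), stable ts p53-A138V + BP100-Luc; 1000 cells/well, Opti-MEM/10% FBS; cpd 4 pt, 1:5; 24 h, 37 deg C, 5% CO2; detection reagent 10 min RT; luminescence.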
Of the large screens only hits and unclear results are named; the others gave an inactive call. Unless noted, calls follow the shape of the dose curve; as a rule, active = well fitted curve in the direction sought with a large enough effect; inconclusive = small, poorly fitted or top-dose-only effect, or another doubt; inactive = no such curve, though single readings can be large; an effect the other way counts as inactive or inconclusive.

NCCCCCc1nnc(SCc2ccc(Cl)cc2Cl)o1	VP16 counter 5.6µM, RORgamma inh 8.9µM
COCc1cc(C)n(CC(=O)Nc2cc(C)cc(C)c2)c(=O)c1C#N	none (no result: CtBP-E1A inh)
COc1ccc(/C=C2/SC(=S)N(CCCC(=O)N3CCN(C)CC3)C2=O)cc1	VP16 counter 2.5µM, RORgamma inh 1.4µM
CCC1(CC)C(=O)C2=C3C1[C@H](C(=O)OC)CC(C(=O)OC)C[C@H]3[C@H]1C(=O)N(C)C(=O)[C@H]1[C@H]2C (some centres not stated)	none (no result: CtBP-E1A inh, Six1-Eya2 inh, p53 reactivation)
COc1ccccc1OCC(=O)NNC(=O)CCCC(=O)NNC(=O)COc1ccccc1OC	p53 reactivation inconclusive (no result: CtBP-E1A inh)
O=C(COc1nsnc1N1CCOCC1)N/N=C/c1ccccc1O	VP16 counter 3.2µM, RORgamma inh 0.71µM, Six1-Eya2 inh -90
O=C(Cn1ncc(Cl)c(Cl)c1=O)N1CCN(S(=O)(=O)c2ccc3ccccc3c2)CC1	VP16 counter inconclusive, RORgamma inh 12.6µM
CC(C)[C@H](N)c1nnc(SC/C=C/c2ccccc2)o1	none
FC(F)(F)c1ccccc1-c1nc(NCc2cccnc2)c2ccccc2n1	none (no result: CtBP-E1A inh, Six1-Eya2 inh, p53 reactivation)
CCOC(=O)N1CCC(NC(=O)CSCc2nc(-c3ccc(OC)cc3)oc2C)CC1	none
CC1CCC(C(C)C)C(OC(=O)Cn2c(-c3ccc(F)cc3)[n+](C)c3ccccc32)C1 (configuration not stated)	VP16 counter 7.1µM, RORgamma inh inconclusive
Cc1cc(C)c(S(=O)(=O)/N=C2/C=C(Sc3ncn[nH]3)C(=O)c3ccccc32)cc1C	VP16 counter 3.2µM, RORgamma inh 4µM
C=CCNC(=O)/C(C#N)=C/c1cc(Br)ccc1OC	VP16 counter inconclusive, RORgamma inh 12.6µM
Cc1ccc(-c2ccc(=O)n(Cc3cccc(Br)c3)n2)cc1	none
O=C(CC1S/C(=N/N=C2CCCCCC2)NC1=O)Nc1ccc(Br)cc1F (configuration not stated)	VP16 counter 5.6µM, RORgamma inh 2.2µM
Cc1ccn2c(NC(=O)c3ccccc3)c(-c3ccccc3)nc2c1	RORgamma inh inconclusive (no result: p53 reactivation)
CCCOC(=S)NC(=O)c1sc2ccccc2c1Cl	none
CC(C)NC(=S)NNC(=O)C12CC3CC(CC(C3)C1)C2	none
COc1ccc(-c2nnc(SCC(=O)Nc3cc(C)on3)o2)cc1	VP16 counter inconclusive, CtBP-E1A inh inconclusive, RORgamma inh 11µM
Cc1cccc(C)c1OCc1nnc(SCC(=O)Nc2nccs2)o1	CtBP-E1A inh -91, Six1-Eya2 inh -85
CC(C)Oc1ccc(CNC(=S)Nc2ccccc2)cc1Cl	VP16 counter 11.2µM, RORgamma inh 11.2µM (no result: CtBP-E1A inh, p53 reactivation)
COc1ccccc1C(=O)NC(=S)Nc1ccc(N2CCCC2)cc1	RORgamma inh inconclusive, p53 reactivation inconclusive
O=C1c2ccccc2C(c2nnnn2Cc2ccccc2)N1Cc1ccc2c(c1)OCO2 (configuration not stated)	none (no result: VP16 counter, RORgamma inh, p53 reactivation)
COC(=O)CSc1cc(C)nc2ccc(OC)cc12	p53 reactivation inconclusive
Cc1cc(-c2ccc(N=Nc3c(S(=O)(=O)O)cc4cc(S(=O)(=O)O)cc(N)c4c3O)c(C)c2)ccc1N=Nc1c(S(=O)(=O)O)cc2cc(S(=O)(=O)O)cc(N)c2c1O	VP16 counter 13µM, RORgamma inh 14µM (no result: CtBP-E1A inh, Six1-Eya2 inh)
CC(C)(C)c1ccc(/C=N/NC(=S)NCc2ccccc2)cc1	VP16 counter 1.1µM, RORgamma inh 0.79µM
CCOC(=O)N1CCN(C(=O)CSc2cc(C)nc3c(-c4ccccc4OC)c(C)nn23)CC1	VP16 counter 13µM, RORgamma inh 20µM, p53 reactivation inconclusive
Cc1nc2ccccc2nc1N1CCCC1	none
COc1ccc(Cl)cc1NC(=O)NNC(=O)c1ccccn1	VP16 counter 7.1µM, RORgamma inh 4.5µM, Six1-Eya2 inh inconclusive
CCOC(=O)c1c(NC(=O)C2=C(C)NC(=S)NC2c2ccc(F)cc2)sc(C)c1C (configuration not stated)	VP16 counter inconclusive, RORgamma inh 13µM
COc1cccc(/C=N/Nc2ncc(C)c(=O)[nH]2)c1OC	none
CC(=O)Nc1nonc1NC(C)=O	none
Cc1onc(-c2c(F)cccc2Cl)c1C(=O)NC1=NCCS1	VP16 counter 22µM, RORgamma inh 14µM
O=C(N/C(=C\c1cccc([N+](=O)[O-])c1)C(=O)N1CCOCC1)c1cccc(Br)c1	none
CC(=O)N1c2ccc(S(=O)(=O)NCC3CCC(C(=O)Nc4ncccc4C)CC3)cc2CC1C (configuration not stated)	none
COc1ccc2c(c1)n([O-])c1c([n+]2=O)CCC1	none
CCn1c(-c2cccc(Br)c2)n[nH]c1=S	VP16 counter 7.1µM, RORgamma inh 10µM
Cc1cc2occ(CC(=O)NC3=NCCS3)c2cc1C(C)C	VP16 counter 13µM
COc1ccccc1C(=O)NCC(=O)NNC(=O)c1cccs1	none (no result: VP16 counter, RORgamma inh)
Cc1ccc(/C=N/NC(=O)c2c(-c3ccccc3)noc2C)o1	VP16 counter inconclusive, RORgamma inh 13µM
COCCCNc1nc(=S)[nH]c2cc(OC)c(OC)cc12	CtBP-E1A inh -95, RORgamma inh inconclusive, Six1-Eya2 inh -90
Cc1ccn2c(NC(=O)c3ccccc3)c(-c3cccs3)nc2c1	none
CCOc1ccc(C(=O)Nc2ccccc2C(=O)O)cc1	VP16 counter inconclusive, RORgamma inh 6.3µM
CCOc1ccc(N2C(=O)CC(N)C2=O)cc1 (configuration not stated)	VP16 counter 3.2µM, RORgamma inh 1.1µM
Cc1ccc(-c2nsc3c(N4CCC(C(N)=O)CC4)ncnc23)cc1	VP16 counter 0.63µM, RORgamma inh inconclusive
Cc1ccc2nc(-c3ccccn3)[nH]c2c1	VP16 counter 6.3µM, RORgamma inh 4µM (no result: p53 reactivation)
N#Cc1nc(COc2ccccc2F)oc1NCCCn1ccnc1	CtBP-E1A inh -75, Six1-Eya2 inh inconclusive, p53 reactivation inconclusive
C=CCn1c(CCC(O)CCCCC)n[nH]c1=S (configuration not stated)	RORgamma inh inconclusive
COc1cccc(/C=N/Nc2ncnc3c2[nH]c2ccc(C)cc23)c1OC	VP16 counter inconclusive, RORgamma inh 6.31µM (no result: CtBP-E1A inh)
COc1ccc(C2CC3(CC(C)(C)NC(=S)N3)Oc3cc(O)cc(C)c32)cc1 (configuration not stated)	VP16 counter inconclusive, RORgamma inh inconclusive
CCCCn1c(NCc2ccncc2)nc2ccccc21	none
CCOc1ccc(C(=O)NC(=S)Nc2cccnc2)cc1[N+](=O)[O-]	RORgamma inh 14µM
Cc1cc2nc3c(=O)[nH]c(=O)nc-3n(C)c2cc1C=O	RORgamma inh 10µM (no result: CtBP-E1A inh, Six1-Eya2 inh, p53 reactivation)
CCN(CC)c1ccc(CNc2nc3ccccc3n2CCN2CCOCC2)cc1	RORgamma inh 11.2µM
Cn1nnc(NC(=S)NC(=O)c2ccco2)n1	VP16 counter 10µM, RORgamma inh inconclusive
